The source of these data is PubChem BioAssay (Tox21).

Assay [1] is described as follows: qHTS assay to identify small molecule antagonists of the androgen receptor (AR) signaling pathway using the MDA cell line in the presence of 0.5 nM R1881 - cell viability counter screen (AID 1259242). Also: nearly all actives have a fitted effect of over 45% in size. Also: potency is read from the fitted curve at half-maximal effect. An outline of the steps: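 Viability of MDA-kb2 cells was multiplexed with the luciferase AR readout; after 16 hr with compounds and R1881 at 0.5 nM final, CellTiter-Fluor fluorescence was recorded.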
(In general: Quantitative high-throughput screening tests each substance at several concentrations.)

Assay [2] concerns the target Estrogen receptor (Homo sapiens) (UniProt P03372). Briefly: qHTS assay to identify small molecule antagonists of the estrogen receptor alpha (ER-alpha) signaling pathway using the BG1 cell line in the presence of 0.1 nM 17-beta-estradiol (AID 1259244). Also: nearly all actives have a fitted effect of over 50% in size. Also: potency is read from the fitted curve at half-maximal effect. The procedure, abridged: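 Estradiol at 0.1 nM (final) stimulates the endogenous ER-alpha of VM7Luc4E2 cells carrying an ERE-driven luciferase; compounds are co-incubated 22 h at 37C and luciferase output quantified by luminescence.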

Assay [3] in a line: qHTS assay to identify small molecule HDAC inhibitors (AID 1259364).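 Also: wild-type HCT-116 cells with endogenous class I/II HDAC activity; top concentration of the series differs between compounds; nearly all actives have a fitted effect of over 45% in size.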 The procedure, abridged: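 Read-out: luminescence of HDAC-Glo I/II reagent, 30 min RT, reflecting class I/II deacetylase activity in whole HCT-116 cells pre-exposed 2 h to DMSO-dissolved compounds.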
Assay [4] in a line: qHTS assay to identify small molecule HDAC inhibitors - cell viability counter screen (AID 1259365). Also: series mostly up to about 92 µM; nearly all actives have a fitted effect of over 50% in size. An outline of the steps:
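Cytotoxicity was gauged in wild-type HCT-116 cells after a brief 2hr treatment with DMSO-dissolved compounds at 37C and 5% CO2, using CellTiter-Glo luminescence developed for 30min at room temperature.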

Assay [5] is described as follows: qHTS assay to identify small molecule agonists of the sonic hedgehog signaling (Shh) pathway - cell viability counter screen (AID 1259366). Also: nearly all actives have a fitted effect of over 50% in size. Also: potency is read from the fitted curve at half-maximal effect. The procedure, abridged: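 Stable Gli1-Luc NIH/3T3 clone, 2,000 cells/well. Compound exposure 24hr at 37C. Read-out: CellTiter-Fluor fluorescence.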
A short description of assay [6]: qHTS assay to identify small molecule antagonists of the sonic hedgehog signaling (Shh) pathway - cell viability counter screen (AID 1259367). Also: nearly all actives have a fitted effect of over 55% in size. Also: potency is read from the fitted curve at half-maximal effect. An outline of the steps: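 Using CellTiter-Fluor, viability of Gli1-Luc reporter 3T3 cells is read by fluorescence in the wells used for the Shh luciferase assay. Treatment lasts 23 hr with conditioned medium, then reagent 1 hr at 37C.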

A short description of assay [7]: qHTS assay to identify small molecule agonists of the sonic hedgehog signaling (Shh) pathway (AID 1259368; calls by dose curve;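 also: NIH/3T3-derived 3T3Gli1-Luc cells carrying a stable Gli1-driven firefly luciferase reporter; series mostly up to about 92 µM; nearly all actives have a fitted effect of over 15% in size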). The procedure, abridged: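 A Gli1 transcriptional response element controlled firefly luciferase in 3T3Gli1-Luc cells. Compounds and a positive control were added 4 hr after plating, and cells were incubated a further 24 hr at 37 C before luminescence detection.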

Assay [8] in a line: qHTS assay to identify small molecule antagonists of the sonic hedgehog signaling (Shh) pathway (AID 1259369; calls by dose curve; also: nearly all actives have a fitted effect of over 45% in size; also: potency is read from the fitted curve at half-maximal effect). An outline of the steps: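 For antagonist detection, the reporter line received test compounds together with conditioned medium, incubated 24hr at 37 C, 5% CO2, then luminescence was recorded following 30min room-temperature luciferase reagent incubation.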
Assay [9] has as its target Estrogen receptor beta (Homo sapiens) (UniProt Q92731). Briefly: qHTS assay to identify small molecule antagonists of the estrogen receptor beta (ER-beta) signaling pathway (AID 1259378; active = well fitted inhibition curve with a large enough effect in the signal ratio in the repeat runs, not every such curve was filed as active; the % refers to the signal ratio). The procedure, abridged:
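Antagonist mode: compounds added to beta-lactamase reporter HEK293T ER-beta-UAS cells stimulated with E2 (1nM final), 16 hr at 37C. LiveBLAzer B/G FRET substrate, 2 hours room temperature, fluorescence read-out.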

Assay [10] in a line: qHTS assay to identify small molecule agonists of the androgen receptor (AR) signaling pathway in the presence of an antagonist - cell viability counter screen (AID 1259379). Also: nearly all actives have a fitted effect of over 25% in size. Also: potency is read from the fitted curve at half-maximal effect.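 As to activity change, negative = cytotoxicity: MDA-kb2 human breast cancer cells carrying an MMTV luciferase reporter; series mostly up to about 92 µM.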 An outline of the steps: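 Seed MDA-kb2 at 3,000 cells/well; incubate 5 hr, 37C, 0% CO2. Add nilutamide to 3.0uM final, then pin compounds at 15 concentrations. Incubate 16 hr. Add CellTiter-Fluor at 15 hr, read fluorescence after 1 hr.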

Assay [11] is described as follows: qHTS assay to identify small molecule agonists of the estrogen receptor beta (ER-beta) signaling pathway - cell viability counter screen (AID 1259380). Also: nearly all actives have a fitted effect of over 30% in size. Also: potency is read from the fitted curve at half-maximal effect. The procedure, abridged: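 CellTiter-Glo read, 30 min RT, same wells as bla assay; cells ER-beta-UAS-bla HEK293T; 16 hr compound, 37C; medium 2% charcoal-stripped FBS.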
Assay [12] is described as follows: qHTS assay to identify small molecule antagonists of the estrogen receptor beta (ER-beta) signaling pathway - cell viability counter screen (AID 1259382). Also: nearly all actives have a fitted effect of over 55% in size. Also: potency is read from the fitted curve at half-maximal effect.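 As to activity change, negative = cytotoxicity: HEK293T cells carrying ER-beta-UAS-bla reporter stimulated with estradiol; series mostly up to about 92 µM.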 An outline of the steps:
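In this multiplexed counter screen, cells were seeded at 2,000 per well in medium with 2% charcoal-stripped FBS and incubated 6 hr before compound and 1nM final E2 were added. Sixteen hours later, ATP-based luminescence reported viability.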

Assay [13] is described as follows: qHTS assay to identify small molecule agonists or antagonists of the thyroid stimulating hormone receptor (TSHR) signaling pathway - wild type cell line counter screen (AID 1259384; calls by dose curve). An outline of the steps: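 Counter screen in untransfected Hek293: compounds (15-point titration, triplicate) plus phosphodiesterase inhibitor Ro20-1724 added after 18 h plating; 30 min RT. Intracellular cAMP via competitive d2/cryptate immunoassay, 1 h incubation.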

The target in assay [14] is Thyrotropin receptor (Homo sapiens) (UniProt P16473). Kind of assay: qHTS assay to identify small molecule antagonists of the thyroid stimulating hormone receptor (TSHR) signaling pathway (AID 1259385; calls by dose curve; also: nearly all actives have a fitted effect of over 20% in size; also: potency is read from the fitted curve at half-maximal effect). An outline of the steps:
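Antagonist mode: compound-treated TSHR-expressing HEK293 cells were stimulated with 1.5 ng/mL TSH (final) in presence of Ro20-1724 for 30 min at RT. HTRF cAMP detection after 1 h; each compound tested at 15 concentrations, triplicate.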

Assay [15] in a line: qHTS assay to identify small molecule agonists of the estrogen receptor alpha (ER-alpha) signaling pathway in the presence of an antagonist - cell viability counter screen (AID 1259386).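 Also: cells exposed to compounds for 22 h at 37 °C before the viability read; nearly all actives have a fitted effect of over 30% in size.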 Also: potency is read from the fitted curve at half-maximal effect. As to activity change, negative = cytotoxicity: series mostly up to about 92 µM. The procedure, abridged:
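Viability counter screen using VM7Luc4E2 (full-length ER-alpha, four ERE-luciferase). The cells were treated with compounds alongside ICI-182,780 10.0nM for 22hr, and live-cell protease fluorescence was quantified with CellTiter-Fluor.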

Assay [16] in a line: qHTS assay to identify small molecule phospholipidosis (PLD) inducers (AID 1259344; active = well fitted curve in the direction sought with a large enough effect; an effect the other way counts as inactive or inconclusive). An outline of the steps: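 Fluorescent phospholipid staining (LipidTOX Red) measured by automated microscopy in fixed HepG2 cells after 24 h treatment; nuclei counterstained with Hoechst 33342; amiodarone as reference inducer.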
In assay [17] the target is Estrogen receptor beta (Homo sapiens) (UniProt Q92731). Kind of assay: qHTS assay to identify small molecule agonists of the estrogen receptor beta (ER-beta) signaling pathway (AID 1259377; active = well fitted activation curve with a large enough effect in the signal ratio in the repeat runs, not every such curve was filed as active; the % refers to the signal ratio). An outline of the steps:
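Measured by fluorescence intensity from a B/G FRET beta-lactamase substrate (2 h, room temperature) in ER-beta-UAS-bla HEK293T cells treated with DMSO-dissolved compounds for 16 hr at 37C and 5% CO2.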

Assay [18] has as its target Estrogen receptor (Homo sapiens) (UniProt P03372). Kind of assay: qHTS assay to identify small molecule agonists of the estrogen receptor alpha (ER-alpha) signaling pathway in the presence of an antagonist (AID 1259383; calls by dose curve; also: top concentration of the series differs between compounds; nearly all actives have a fitted effect of over 15% in size). An outline of the steps: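 Stably transfected VM7Luc4E2 reporter cells, kept 5 days in charcoal-stripped serum, received ICI-182,780 at 10.0nM final before compound addition. Following 22hr incubation at 37C and 5% CO2, luciferase signal was read by luminescence.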

Assay [19] addresses Androgen receptor (Homo sapiens) (UniProt P10275). Briefly: qHTS assay to identify small molecule agonists of the androgen receptor (AR) signaling pathway in the presence of an antagonist (AID 1259381; calls by dose curve; also: nearly all actives have a fitted effect of over 15% in size). An outline of the steps:
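Test compounds at 15 concentrations were incubated for 16hr with MDA-kb2 reporter cells in presence of 3.0uM nilutamide (final). Signal: ONE-Glo luciferase luminescence.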

Several values for one entry are separate records, joined by “and”; a condition that tells them apart may be missing. Identical values can stand only once. Records with an inconclusive call do not appear. Some compounds were tested as several samples or in several runs, with calls that do not always agree. Activity calls are given as the source filed them. Unless noted, calls follow the shape of the dose curve; as a rule, active = well fitted curve in the direction sought with a large enough effect in the repeat runs; inconclusive = weak or mixed curves; inactive = no such curve, though single readings can be large; an effect the other way counts as inactive or inconclusive.
% is scaled to controls: 0 for no effect and ±100 for the full control effect.

Chain of Estrogen receptor beta (Homo sapiens) (Q92731 whole entry, looked up): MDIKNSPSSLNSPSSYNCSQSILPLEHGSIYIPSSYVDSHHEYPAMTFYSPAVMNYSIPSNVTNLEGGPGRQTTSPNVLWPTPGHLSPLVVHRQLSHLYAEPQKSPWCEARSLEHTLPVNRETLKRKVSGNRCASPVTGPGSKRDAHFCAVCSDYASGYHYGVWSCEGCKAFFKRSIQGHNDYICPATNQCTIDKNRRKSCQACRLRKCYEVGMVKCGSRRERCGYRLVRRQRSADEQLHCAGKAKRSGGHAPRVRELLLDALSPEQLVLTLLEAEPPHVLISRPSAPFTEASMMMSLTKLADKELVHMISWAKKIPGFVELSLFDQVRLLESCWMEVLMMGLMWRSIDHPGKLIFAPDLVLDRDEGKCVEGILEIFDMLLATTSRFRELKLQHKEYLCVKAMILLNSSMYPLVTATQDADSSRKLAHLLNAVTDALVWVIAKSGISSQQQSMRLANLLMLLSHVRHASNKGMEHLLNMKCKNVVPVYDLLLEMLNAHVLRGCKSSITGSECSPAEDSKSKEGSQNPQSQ
Chain of Estrogen receptor (Homo sapiens) (P03372 whole entry, looked up): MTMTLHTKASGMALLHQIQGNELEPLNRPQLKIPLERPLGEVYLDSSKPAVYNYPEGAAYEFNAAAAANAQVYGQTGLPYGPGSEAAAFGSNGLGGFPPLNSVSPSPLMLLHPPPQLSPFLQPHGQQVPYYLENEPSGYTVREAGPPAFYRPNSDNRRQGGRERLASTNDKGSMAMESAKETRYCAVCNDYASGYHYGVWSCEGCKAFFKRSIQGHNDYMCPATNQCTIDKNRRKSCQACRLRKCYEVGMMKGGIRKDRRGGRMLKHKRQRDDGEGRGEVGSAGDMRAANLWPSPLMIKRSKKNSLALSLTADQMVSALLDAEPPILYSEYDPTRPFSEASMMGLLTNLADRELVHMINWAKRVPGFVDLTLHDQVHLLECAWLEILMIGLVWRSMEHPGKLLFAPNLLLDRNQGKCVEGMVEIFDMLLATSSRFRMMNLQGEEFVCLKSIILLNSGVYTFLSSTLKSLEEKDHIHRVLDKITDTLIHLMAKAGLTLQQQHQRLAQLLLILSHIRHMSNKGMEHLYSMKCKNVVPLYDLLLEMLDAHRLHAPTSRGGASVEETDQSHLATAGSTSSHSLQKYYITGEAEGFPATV
Chain of Thyrotropin receptor (Homo sapiens) (P16473 whole entry, looked up): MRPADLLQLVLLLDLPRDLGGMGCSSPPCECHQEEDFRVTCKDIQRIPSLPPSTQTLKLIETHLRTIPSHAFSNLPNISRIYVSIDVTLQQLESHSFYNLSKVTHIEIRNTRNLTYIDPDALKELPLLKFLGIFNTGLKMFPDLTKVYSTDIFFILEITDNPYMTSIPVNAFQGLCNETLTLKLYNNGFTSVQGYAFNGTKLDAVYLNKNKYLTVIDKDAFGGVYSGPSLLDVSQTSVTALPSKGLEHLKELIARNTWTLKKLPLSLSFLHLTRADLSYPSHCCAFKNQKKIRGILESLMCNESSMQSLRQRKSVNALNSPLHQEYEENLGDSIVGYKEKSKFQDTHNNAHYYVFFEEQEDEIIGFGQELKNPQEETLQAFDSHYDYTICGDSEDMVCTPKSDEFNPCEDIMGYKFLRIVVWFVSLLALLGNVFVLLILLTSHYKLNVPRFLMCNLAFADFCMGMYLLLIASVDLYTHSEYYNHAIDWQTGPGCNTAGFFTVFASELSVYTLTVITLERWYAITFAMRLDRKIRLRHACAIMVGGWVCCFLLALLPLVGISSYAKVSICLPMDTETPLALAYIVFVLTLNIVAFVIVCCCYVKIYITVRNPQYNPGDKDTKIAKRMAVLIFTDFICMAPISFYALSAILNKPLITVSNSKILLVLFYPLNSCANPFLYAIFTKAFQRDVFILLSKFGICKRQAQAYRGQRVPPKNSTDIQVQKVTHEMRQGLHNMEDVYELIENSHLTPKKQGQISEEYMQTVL
Chain of Androgen receptor (Homo sapiens) (P10275 whole entry, looked up): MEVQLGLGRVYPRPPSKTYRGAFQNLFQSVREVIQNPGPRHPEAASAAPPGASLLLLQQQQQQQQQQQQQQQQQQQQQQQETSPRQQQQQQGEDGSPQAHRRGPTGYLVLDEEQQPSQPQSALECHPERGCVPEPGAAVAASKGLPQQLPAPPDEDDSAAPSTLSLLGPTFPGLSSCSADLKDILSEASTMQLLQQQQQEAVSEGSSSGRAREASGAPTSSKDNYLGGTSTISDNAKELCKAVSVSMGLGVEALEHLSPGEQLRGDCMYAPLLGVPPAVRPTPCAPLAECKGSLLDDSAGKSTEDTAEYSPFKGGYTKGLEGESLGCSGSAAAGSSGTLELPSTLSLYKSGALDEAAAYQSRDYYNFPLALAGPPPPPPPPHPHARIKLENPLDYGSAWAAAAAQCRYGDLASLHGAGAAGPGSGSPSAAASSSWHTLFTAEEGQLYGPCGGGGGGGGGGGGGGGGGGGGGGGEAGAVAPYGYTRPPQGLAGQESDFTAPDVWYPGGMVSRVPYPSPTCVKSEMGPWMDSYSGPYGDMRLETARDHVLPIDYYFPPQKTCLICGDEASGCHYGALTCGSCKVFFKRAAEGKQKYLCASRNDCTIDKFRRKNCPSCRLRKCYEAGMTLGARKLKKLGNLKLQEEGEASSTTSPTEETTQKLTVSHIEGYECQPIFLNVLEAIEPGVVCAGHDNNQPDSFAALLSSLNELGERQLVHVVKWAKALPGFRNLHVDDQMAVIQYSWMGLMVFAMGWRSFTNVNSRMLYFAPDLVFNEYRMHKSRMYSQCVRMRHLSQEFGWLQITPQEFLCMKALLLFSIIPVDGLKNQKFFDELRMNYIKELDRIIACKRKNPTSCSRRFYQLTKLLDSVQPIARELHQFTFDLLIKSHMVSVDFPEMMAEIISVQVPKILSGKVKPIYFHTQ

In the case of `CC1=CCC(=O)O1`, the Potency entry in assay [1], in assay [2], in assay [3], in assay [4], in assay [5] and in assay [6] was “inactive” each time. Further, the Potency entry in [7], in [8], in [9], in assay [10], in assay [11] and in assay [12] was “inactive” in each case. The Potency result in [14] and in assay [15] was “inactive” throughout. The outcome in assay [13] was inactive.
Consider `CC(C)N=C(N)/N=C(\N)Nc1ccc(Cl)cc1`, for which the Potency result in [1], in assay [2], in assay [16], in assay [3], in [4] and in assay [6] was “inactive” each time. In addition, the Potency result in [7], in [17], in [10] and in assay [15] was “inactive” each time. The Potency in assay [11] is 23.7 µM (active).
Turning to `CCCCCCCC/C=C\CCCCCCCC(=O)OCCOC(=O)CCCCCCC/C=C\CCCCCCCC`, the Potency result in assay [1], in assay [2], in assay [3], in assay [4], in [5] and in assay [6] was “inactive” throughout. For the same compound, the Potency entry in assay [7], in [8], in assay [9], in [10], in assay [11] and in assay [12] was “inactive” each time. Further, the Potency result in assay [18], in assay [14] and in assay [15] was “inactive” each time. In [13], the compound was called inactive.
`O=S(O)O`: the viability change, negative = cytotoxic is 4.5% [at 19 µM] (inactive) in assay [1], 2.93% [at 19 µM] (inactive) in [5] and 0.928% [at 19 µM] (inactive) in [6]. Also, the activity change, negative = inhibition in [2] was -4.06% [at 19 µM] (inactive); in [3] it was 2.9% [at 19 µM] (inactive); in assay [8] it was 12.9% [at 19 µM] (inactive); in assay [14], 0.0817% [at 19 µM] (inactive). The activity change, negative = cytotoxicity was 2.88% [at 19 µM] (inactive) in [4], 1.09% [at 19 µM] (inactive) in [10], -0.0055% [at 19 µM] (inactive) in [11] and 4.33% [at 19 µM] (inactive) in [12]. Also, the activity change in [7] was -1.4% [at 18.9 µM, stronger effect = higher value] (inactive). Moreover, the activity, negative = inhibition in assay [9] is 1.38% [at 19 µM] (inactive). The activation in assay [18] was -0.842% [at 19 µM] (inactive). For the same compound, the cAMP activity change in assay [13] was -1.65% [at 18.9 µM] (inactive).
In the case of `CCN(CC)CCOC(=O)C1(C2CCCCC2)CCCCC1`, the Potency result in [1], in [2], in [16], in assay [3], in assay [4] and in assay [6] was “inactive” throughout. Moreover, the Potency entry in assay [7], in assay [9], in [10], in assay [19], in assay [18] and in assay [15] was “inactive” in each case. The Potency in [11] was 26.6 µM (active); in assay [14], 29.8 µM (active). In assay [13], the result was inactive.
Regarding `CCCCCCCC(C)=O`, the Potency result in [1], in assay [2], in assay [3], in assay [4], in [5] and in assay [6] was “inactive” throughout. Besides, the Potency entry in [7], in assay [8], in assay [9], in [10], in [11] and in assay [12] was “inactive” in each case. Also, the Potency result in assay [18], in [14] and in [15] was “inactive” throughout. Also, the outcome in [13] was inactive.
Consider `CSc1ccc2c(c1)N(CCC1CCCCN1C)c1ccccc1S2` (stereo not given), for which the Potency in assay [1] was 54.3 µM (active); in [2] it was 54.3 µM (active) and inactive; in assay [5], 15.3 µM (active) and 29.8 µM (active); in assay [6], 21.6 µM (active) and 29.8 µM (active); in assay [8], 5.43 µM (active) and 11.9 µM (active); in assay [10], 54.3 µM (active) and 29.8 µM (active). Further, the Potency in [11] is 19.3 µM (active) and 18.8 µM (active); in assay [12] it was 15.3 µM (active) and 13.3 µM (active); in [15], 68.3 µM (active) and inactive. For the same compound, the Potency result in assay [16], in assay [3], in [7] and in assay [18] was “inactive” each time. Further, the compound was classed as inactive in [13].
Turning to `CC(C(O)c1ccccc1)N(C)CCOC(c1ccccc1)c1ccccc1` (stereo not given), the Potency in assay [1] is 29.8 µM (active); in assay [8] it was 21.1 µM (active); in [10], 29.8 µM (active); in assay [11], 29.8 µM (active); in assay [12] it was 18.8 µM (active). The Potency entry in [2], in assay [16], in [3], in [4], in assay [7] and in assay [18] was “inactive” throughout. The Potency result in assay [15] was “inactive”. The compound was classed as inactive in [13].
